Reference: PubChem BioAssay AID1259312 (Keith Lab, Institute of Cancer Science, University of …, 2017)
The campaign covered roughly 4,500 compounds. About 200 (4.4%) were called active. This excerpt belongs to a sample that is enriched for actives. Unmarked numbers belong to inactive results.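 The calls were made as follows: active = cell survival measured by absorbance rises more than 2.5-fold over infected cells without compound; inactive = the rest.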

Assay: survival after telomere uncapping, modulators, primary screen, cell-based (AID 1259312);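 also: virus expresses mutant telomerase RNA that uncaps telomeres and kills cells; compound added 2 days after infection so exposure lasts 3 days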
Settings: HCT116 + Ad-hTR-mut, MTT, 5 d; at 10 µM, active compounds read high

Structure (SMILES) | fold change
Cn1c(SC2CCOC2=O)nc2ccccc2c1=O (centres undefined) | -1.35
c1ccc(CC2COC(C3=N[C@@H](Cc4ccccc4)CO3)=N2)cc1 (some centres undefined) | 1.27
O=c1[nH]nc(CSCc2csc(-c3ccccc3)n2)[nH]1 | inactive
O=C1CSc2ccc(NC(=O)C3CCCC3)cc2N1 | 1.29
COC(=O)Cn1c(=O)c2ccccc2n(CC(=O)OC)c1=O | -1.31
COc1ccc(Oc2coc3cc(O)ccc3c2=O)cc1 | -2.75
Cc1ccc2c(c1)c1c3n2CCN(c2nc(-c4ccc(Cl)cc4)cs2)C3CCC1 (centres undefined) | 1.42
CNCC1COCCO1 (centres undefined) | -2.02
CC(C)(C)Sc1c(Br)cccc1Br | -2.29
S=C(NNC(=S)Nc1ccccc1)Nc1ccccc1 | 4.1 (active)
N#CC1=C(N)N(Cc2ccccc2)C2=C(COC/C2=C/c2cccnc2)C1c1cccnc1 (centres undefined) | 2.64 (active)
Cc1cc(-c2ccco2)c(C#N)c(SCC(=O)C(F)(F)F)n1 | 1.03
Cc1nccn1CCC1CCNCC1 | 3.27 (active)
CC(C)(C)c1[nH]nc2c1C(c1ccc(F)cc1)C(C#N)=C(N)O2 (centres undefined) | 1.28
O=c1[nH]cnc2sc3c(c12)CCCC3 | 1.23
N#CC(C#N)C(c1ccsc1)c1c(-c2ccccc2)[nH][nH]c1=O (centres undefined) | 3.37 (active)
O=S(=O)(Nc1ccc(Br)cc1)c1ccccc1 | 2.66 (active)
CCOC1(C)OC2CCC(CC)OC2O1 (centres undefined) | 1.54
O=C1NC(=O)/C(=C/c2cc(Br)ccc2OCc2ccc(F)cc2)N1 | -1.15
O=C1N=C(N2CCOCC2)S/C1=C\C1=Cc2ccccc2OC1 | -1.34
[O-][n+]1onc(N=Nc2no[n+]([O-])c2-c2ccccc2)c1-c1ccccc1 | 2.99 (active)
Oc1ccc(Br)cc1C=Nc1cc(Cl)cc(Cl)c1 | inactive
COc1ccc2c(c1)-c1c(ssc1=S)C(C)(C)N2 | 3.31 (active)

Structure (SMILES) | fold change
Cc1ccc(C2C(C#N)=C(N)OC3=C2C(=O)CC(C)(C)C3)s1 (centres undefined) | -4.43
N#Cc1c(N)nc2c(c1-c1cccc(Br)c1)CCCC2 | 2.68 (active)
S=C(c1ccc(-c2ccc(Br)cc2)o1)N1CCOCC1 | 1.09
O=C1Nc2ccccc2C1=Nc1cccc(Cl)c1 | inactive
O=c1ccc(=O)n2n1Cc1ccccc1C2 | 3.52 (active)
CS(=O)(=O)Nc1ccc(Cl)cc1Cl | -1.31
CN(C)CCCNc1ccc([N+](=O)[O-])cc1Cl | 3.8 (active)
O=C1c2ccc([N+](=O)[O-])cc2C(=O)N1CNc1ccc2c(c1)oc1ccccc12 | 2.96 (active)
S=c1[nH]nc(Cc2ccccc2)n1Cc1ccccc1 | 1.06
CCc1sc(C(C2C(=O)CC(C)(C)CC2=O)C2C(=O)CC(C)(C)CC2=O)cc1Br | -6.02
CCOC(=O)C1=C(C)NC2=C(C(=O)CCC2)C1c1ccc(CC)s1 (centres undefined) | -1.61
O=C(CSc1nc2ccccc2nc1SCC(=O)N1CCCCC1)N1CCCCC1 | -1.94
CC1CCN(S(=O)(=O)c2ccc(Cl)cc2)CC1 | 1.93
Brc1ccc2nc(SCCOc3ccccc3)[nH]c2c1 | -1.46
Nn1c(-c2cccs2)nc2ccccc2c1=O | -1.03
O=[N+]([O-])c1ccc(N2CCOCC2)cc1 | 1.1
COc1cc(OC)cc([C@@H]2[C@@H](C(C)(C)C)C(C#N)(C#N)[C@H]3C=Cc4ccccc4N23)c1 | 1.39
Cc1ccc(-c2n[nH]c(=S)n2C)cc1Cl | -1.92
Cc1[nH]nc2c1C1(CCOCC1)C(C#N)=C(N)O2 | -1.27
CC(=O)Nc1nonc1NC(=O)C(F)(F)F | -1.07
CNS(=O)(=O)c1ccc(N)cc1 | 1.14
O=S(=O)(NC1CCCCCC1)c1ccc(Cl)cc1 | 1.1
CC(=O)c1c(O)c(C)c(O)c2c1OC1=CC(=O)C(C(C)=O)C(=O)[C@@]12C (some centres undefined) | -1.06

Structure (SMILES) | fold change
COC(=O)c1ccc(=O)oc1 | -1.06
N=C(N)SCc1ccc(Cl)cc1Cl | -1.36
O=[N+]([O-])c1ccc(S(=O)(=O)n2cnc3ccccc32)cc1 | 3.41 (active)
N#CC1=C(N)OC2=C(C(=O)CCC2)C12C(=O)Nc1ccccc12 (centres undefined) | 2.26
O=C(Cc1cccs1)NC1CCCCCC1 | -2.19
O=S(=O)(c1ccccc1)N1CCN(CCO)CC1 | -1.34
Brc1ccccc1-c1nnc(C(c2ccccc2)c2ccccc2)o1 | -1.33
O=S(=O)(NCCCl)c1ccccc1 | -1.04
COc1cc(C2C(C#N)=C(N)Nc3oc(C)nc32)cc(OC)c1OC (centres undefined) | 2.2
NNC(=O)Cn1c2ccccc2c(=O)c2ccccc21 | 1.47
COCCNS(=O)(=O)c1cc(Cl)ccc1Cl | 2.95 (active)
Nc1nnc(SCc2ccc(Cl)cc2)s1 | 1.21
O=[N+]([O-])c1ccc2c(c1)Cc1cc([N+](=O)[O-])ccc1-2 | -1.19
COc1cc2c(cc1N=Cc1cc(Br)ccc1O)oc1ccccc12 | inactive
O=C1CCCN1c1ccc(S(=O)(=O)Nc2ccc3oc4c(c3c2)CCCC4)cc1 | 1.03
Cc1cc(Cl)c2ccccc2n1 | -1.67
CC1=C(C(=O)OCC2CCCO2)C(c2ccc(C)o2)C2=C(CC(C)(C)CC2=O)N1 (centres undefined) | 2.87 (active)
COc1ccc(N=Nc2c(N)n[nH]c2N)cc1 | active
Cn1c(Cc2ccccc2)n[nH]c1=S | -1.19
Cc1nc2sc3c(c2c(=O)n1N)CCC3 | -1.06
O=[N+]([O-])c1cc(Cl)ccc1N1CCOCC1 | -1.07
CCCCC(CC)C(=O)NC(C)(C)C (centres undefined) | 1.34
O=C(Nc1nonc1NC(=O)c1ccc2c(c1)OCO2)c1ccc2c(c1)OCO2 | -1.22
